# Compound activity: PubChem, National Center for Advancing Translational Sciences (NCATS)
# NS1 function inh – blocks influenza NS1 protein function; Potency, µM (doses to about 46.1 µM), without a hit: at the top dose activity, positive = more growth; 0.4% of 270,000 active; calls by dose curve; further: potency means the concentration at half of the fitted maximal effect; actives are rising curves; nearly all actives have a fitted effect of over 50% in size
#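 S. cerevisiae expressing influenza A NS1, grown in glucose, washed, then diluted 1:100 into pH 6.0 -URA galactose medium with 23 nl compound. Growth recovery read as OD600; NS1-free strain serves as control.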
# Pf growth 96h – inhibits malaria parasite growth, 96 h | Potency, µM (series often up to 28.7 µM), inactives show top-dose activity change, negative = inhibition, usual class: inhibitors | P. falciparum luciferase reporter growth, 96 h | 6.9% of 320,000 active; further: potency means the concentration at half of the fitted maximal effect; on the % scale 0 is the no-effect control and ±100 the full control effect
#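 96 h incubation, 37 C, 5% CO2, of luciferase-reporter P. falciparum-infected RBCs (2% hematocrit, 0.05% parasitemia final) with test compounds; endpoint luminescence.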
# Pf growth 48h – inhibits P. falciparum growth in the first generation, 48 h. P. falciparum luciferase growth in erythrocytes, 48 h. Potency, µM (series often up to 28.7 µM), without a hit: at the top dose activity change, negative = inhibition, actives largely listed as inhibitors. 5.9% of 310,000 active. AID 504832; further: potency means the concentration at half of the fitted maximal effect; on the % scale 0 is the no-effect control and ±100 the full control effect
#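 First compound was added to culture medium, then infected red cells at 0.1% parasitemia and 2% hematocrit (final). After incubation at 37 C under 5% CO2, luciferase detection reagent was dispensed and light output recorded.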
# Shiga inhibitor – Shiga toxin inhibition. Vero cells, Shiga toxin protein synthesis inhibition reporter. 9.2% of 290,000 active. AID 2315. inhibition, % at 38.7 µM; in the data active means inhibition mostly above about 28%, no sharp cut-off; inactive means mostly below about 43%; further: 0% is about no effect
# Sm TGR inh – S. mansoni TGR enzyme inhibition; Q962Y6; purified TGR, DTNB reduction, TNB absorbance 405 nm; Potency, µM (titrated, usually from 114 µM), inactives show at the top dose activity change, negative = inhibition, most hits filed as inhibitors; 3% of 360,000 active; further: potency means the concentration at half of the fitted maximal effect; on the % scale 0 is the no-effect control and ±100 the full control effect; nearly all actives have a fitted effect of over 60% in size
#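 First, TGR (20 nM dispensed) and NADPH were mixed with compound. Second, a 15 min room-temperature incubation followed. Third, further NADPH and then DTNB were added to start the reaction. Finally, TNB absorbance was monitored kinetically.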
# Cycloheximide cs – counter-screen for Shiga toxin inhibitors: cycloheximide protein synthesis inhibition; cell reporter, cycloheximide protein synthesis inhibition counterscreen; max response, %; 12% of 300,000 active; in the data active means max response mostly above about 13%, no sharp cut-off; inactive means mostly below about 14%; further: read at 38.3 µM for the half of the compounds with a filed dose; 0% is about no effect
# * marks the source's active call; other numbers are inactive results; i = inactive; ? = inconclusive; . = no result shown; [ ] = dose if it differs, or a comment. A selection: hits, their analogues and other compounds. The true share with any hit is near 21%. Unless noted, the call rests on the fitted dose curve; in most records, active means well fitted curve in the direction sought with a large enough effect; inconclusive means small, poorly fitted or top-dose-only effect, or another doubt; inactive means no such curve, though single readings can be large; an effect the other way counts as inactive or inconclusive.
SMILES,NS1 function inh,Pf growth 96h,Pf growth 48h,Shiga inhibitor,Sm TGR inh,Cycloheximide cs
COc1cccc(-c2nnc3sc(-c4ccco4)nn23)c1,?,?,42%,45,-15%,39*
CCC12CN3CC(CC)(CN(C1)C3c1ccc(OC(C)C)cc1)C2=O (stereo not drawn),-13%,4.7µM*,?,-9,0%,-2
O=C(Nc1nccs1)C1CC=CCC1C(=O)OCC(F)(F)C(F)F (stereo not drawn),.,-30%,-16%,.,-18%,.
COc1ccccc1-n1c(SCC(=O)NCC2CCCO2)nc2c([nH]c3ccccc32)c1=O (stereo not drawn),14%,-38%,0%,12,-7%,2
C/C(=N/NS(=O)(=O)c1ccc(C)cc1)c1ccc2c(c1)OCO2,-20%,-6%,14%,-6,-13%,-2
CCN(CC)CCCNC(=O)c1oc2ccc(S(=O)(=O)N3CC(C)CC(C)C3)cc2c1C (stereo not drawn),-11%,1%,?,15,3%,-7
NNc1nc2ccccc2c(=O)n1Cc1ccccc1,9%,?,59%,43*,?,29*
CCOC(=O)Cn1nc(C)c(-c2ccccc2)c1N,-9%,4%,-9%,39,1%,10
COc1ccccc1OCC(=O)Nc1c(C(=O)c2ccc(F)cc2)oc2ccccc12,.,.,.,.,5%,.
COc1ccc(S(=O)(=O)Nc2ccc3c(c2)sc(=O)n3C)cc1Cl,.,.,.,.,0%,.
Cc1ccc(C(=O)COC(=O)CNS(=O)(=O)c2ccccc2)cc1[N+](=O)[O-],-4%,22%,?,-5,5%,5
O=C(Cc1cccs1)NCCc1ccc(Cl)cc1,7%,-19%,4%,-10,-20%,-2
CN(C)c1ccnc(Oc2ccc(Cl)cc2)c1C#N,-16%,?,41%,127*,3%,69*
O=C1C=C(Nc2ccc(O)cc2)C(=O)c2ccccc21,-34%,-104%,98%,68*,?,44*
C/C=C(/C)C(=O)OC1c2c(ccc3ccc(=O)oc23)OC(C)(C)C1OC(=O)/C(C)=C\C (stereo not drawn),2%,1.5µM*,?,-7,-27%,-4
CS/C(=C\[N+](=O)[O-])Nc1ccccc1,-9%,2%,4%,20,0.25µM*,-3
Cc1ccc(S(=O)(=O)N2CCC(=O)N(CCOCc3ccc(C(F)(F)F)cc3)CC2)cc1,16%,?,-22%,-2,-8%,7
CCOC(=O)CSc1snnc1-c1ccccc1,-2%,.,4%,-4,0%,-1
COc1ccc(N=c2cc(-c3ccc(OC)cc3)oc3ccccc23)cc1,-49%,-100%,?,10,-4%,0
COc1ccc2nc(SCC(=O)Nc3ccc(S(=O)(=O)N4CCCC4)cc3)c(C#N)cc2c1,12%,?,3.3µM*,-9,-12%,-2
CCC(C)NC(=O)Cn1nc(Cc2ccncc2)c2ccccc2c1=O (stereo not drawn),-1%,6.6µM*,-9%,22,5%,1
CC(=C/c1ccccc1)/C=N/NC(=O)c1cccs1,-53%,-66%,254%,78*,12%,36*
CCOc1ccc(C(=O)NCC(=O)NCC(c2ccccc2OC)N2CCCC2)cc1 (stereo not drawn),.,-3%,?,.,-15%,.
COc1ccccc1C(CNC(=O)c1ccc(OCc2c(C)noc2C)cc1)N1CCCC1 (stereo not drawn),.,10µM*,10µM*,.,?,.
O=S(=O)(c1ccccc1)N1CC1c1ccccc1 (stereo not drawn),8%,11%,17%,38*,-12%,47*
SMILES,NS1 function inh,Pf growth 96h,Pf growth 48h,Shiga inhibitor,Sm TGR inh,Cycloheximide cs
CC(=O)Nc1ccc(NC(=O)CN(c2cc(Cl)ccc2Cl)S(C)(=O)=O)cc1,4%,?,6%,-11,1%,-2
CCN1C(=O)/C(=c2\sc3nc(=O)c(Cc4ccccc4)nn3c2=O)c2ccccc21,6%,30%,4%,22,3.5µM*,-2
CCCc1c(C(=O)NNc2cc(C(F)(F)F)ccc2Cl)cnn1-c1ccccc1,2%,?,?,-6,?,1
Cc1ccc(S(=O)(=O)N2CCCN(C(=O)c3ccc(-n4cccn4)cc3)CC2)cc1,.,?,?,.,1%,.
CC(C)c1ccc(S(=O)(=O)NCc2ccc3c(c2)OCO3)cc1,-20%,10µM*,7%,-3,4%,-3
CCOc1nc(NC(=O)NS(=O)(=O)c2cccc(Cl)c2)nc(-c2ccccc2)n1,13%,?,42%,0,-11%,-1
CCCN(CCC)c1ccc(/C=C/c2ccc3cc(OCC)ccc3n2)cc1,8%,-27%,?,71*,?,34*
CCOC(=O)c1ccc(N2CCCCC2)c(NS(=O)(=O)c2cccc(C(F)(F)F)c2)c1,?,9.3µM*,10µM*,30,8%,13
CCn1cc(C(=O)NCCCN2CCCC(C)C2)c(=O)c2cc(S(=O)(=O)N(C)C3CCCCC3)ccc21 (stereo not drawn),0%,12µM*,?,-9,-13%,-5
Cc1ccc(NC(=O)C(OC(=O)c2ccc(C=O)cc2)c2ccccc2)cc1Cl (stereo not drawn),?,?,-9%,5,5%,15*
CCOc1ccc(NC(=O)N2CCN(c3nnc(C)c4c(C)n(-c5ccccc5)nc34)CC2)cc1,.,.,.,.,2%,.
O=C(c1ccc([N+](=O)[O-])s1)N1CCN(c2cccc(Cl)c2)CC1,-36%,12µM*,?,-6,?,0
Cc1cccc(-c2nc(C#N)c(NCc3ccco3)o2)c1,-9%,121%,131%,54*,-9%,57*
NC(=O)CCc1nc2cc(C(F)(F)F)ccc2n(Cc2ccccc2)c1=O,-8%,-7%,-5%,-8,5%,-4
CCOc1ccc(C(CCc2ccccc2)NC(=O)c2ccccc2OC)cc1OCC (stereo not drawn),-7%,?,.,-8,-1%,5
O=C(c1cc2cc(F)ccc2[nH]1)N1CCc2ccccc2C1,-16%,?,?,65*,-8%,20*
COc1ccccc1CNC(=O)C(=O)NCCC1CCCCN1S(=O)(=O)c1cccs1 (stereo not drawn),.,12µM*,?,.,-5%,.
COc1cccc(NC(=O)c2ccc(C(=O)c3ccccc3)o2)c1,.,?,0%,93*,14%,38*
CC(=O)Nc1ccc(C(=O)N/N=C(\C)CC(=O)Nc2ccc(OCc3ccccc3)cc2)cc1,7%,50%,11%,-2,-12%,18*
CCOC(=O)[C@H]1[C@H]2COc3ccc(Cl)cc3[C@@H]2N2C(=O)CN(Cc3ccc(C)cc3)C(=O)[C@@]12C,.,?,12µM*,.,0%,.
O/N=C1/C2C3C(Br)C4C5CC(C1C53)C24 (stereo not drawn),8%,-4%,4%,8,0%,1
CCN(CC)c1ccc(NS(=O)(=O)c2ccc(-c3ccc(=O)[nH]n3)o2)c(C)c1,-1%,-4%,?,-5,?,7
CCc1c(C)c2ccc(OCC(=O)NCC3CCC(C(=O)O)CC3)cc2oc1=O (stereo not drawn),18%,37%,3%,-6,-29%,-5
Cc1ccccc1C(=O)OCC(=O)N(C)c1ccccc1,-32%,42%,-2%,31,-5%,24*
Cc1ccc(NC(=O)C2=CCN(S(=O)(=O)c3ccc(F)cc3)CC2)c(C)c1,3%,0.33µM*,13%,-8,-5%,-4
COc1ccc(NS(=O)(=O)c2cc(NC(=O)c3cccs3)ccc2N2CCOCC2)cc1,.,?,?,-6,9%,-3
COc1ccc(-c2cc(C(=O)NC(C)c3ccccc3)c3cc(C(C)C)ccc3n2)cc1 (stereo not drawn),.,.,.,.,1%,.
